Calls of active or inactive are those of the source. Calls come from the whole dose curve; as a rule, active = well fitted curve in the direction sought with a large enough effect in the repeat runs; inconclusive = weak or mixed curves; inactive = flat fitted curve, though single readings scatter.
experiment: qHTS assay to test for compound auto fluorescence at 460 nm (blue) in HepG2 cell free culture (AID 720685); details: Cell-free culture medium, blue autofluorescence 405/460 nm; series mostly up to 46 µM; fluorescence, % of fluorescent control: at the top concentration
Text: U.S. Tox21 Program National Center for Advancing Translational Sciences [NCATS] NIH Chemical Genomics Center [NCGC] U.S. Environmental Protection Agency [EPA] National Institutes of Environmental Health Sciences [NIEHS] National Toxicology Program [NTP] U.S. Food and Drug Administration [FDA] Tox21 Assay Overview: Compound auto fluorescence often interferes with screening of the compound library against various biological targets and signaling pathways. Some of these compounds may have fluorophoric properties. Such properties may interfere with the assay outputs resulting in false positives and/or negatives. To decrease such complications and ensure the compound activities are relevant in terms of biological response, the Tox21 10K compound library was screened for auto fluorescence. From the fluorophores used as reporter signals in our screening assays, the auto fluorescence equivalencies of compounds against three fluorophores have been evaluated: Triamterene, Fluorescein and Rose Bengal sodium for blue, green and red fluorescence, respectively. The fluorescence intensities were measured using Excitation/Emission wavelengths at 405/460nm, 485/535nm and 540/590nm for blue, green and red labels, respectively. This assay includes the blue fluorescence data.
Tox21 Assay Protocol Summary: 5 uL of culture medium (MEM containing 10% FBS) per well was dispensed into black wall/clear bottom 1536-well plates using a Multidrop Combi Dispenser (ThermoFisher Scientific, Waltham, MA). After 23 nL compound or DMSO vehicle was transferred into assay plate by a pintool work station (Kalypsys, San Diego, CA), fluorescence intensities in the assay plates were measured by an Envision (PerkinElmer, Shelton, CT) plate reader using three labels for measuring blue, green and red fluorescence at […] 460, 535 and 590nm respectively.
% is set by controls: 0 for no effect and ±100 for the full control effect.

| SMILES | fluorescence, % of fluorescent control | Potency |
| --- | --- | --- |
| CC(=O)O[C@H]1C[C@H](O[C@H]2[C@@H](O)C[C@H](O[C@H]3[C@@H](O)C[C@H](O[C@H]4CC[C@@]5(C)[C@H](CC[C@@H]6[C@@H]5C[C@@H](O)[C@]5(C)[C@@H](C7=CC(=O)OC7)CC[C@]65O)C4)O[C@@H]3C)O[C@@H]2C)O[C@H](C)[C@H]1O[C@@H]1O[C@H](CO)[C@@H](O)[C@H](O)[C@H]1O | -0.0675% (inactive) |  |
| Oc1ccc2c3c1O[C@H]1[C@@H](O)CC[C@@]4(O)[C@@H](C2)N(CC2CCC2)CC[C@]314 | -0.0398% (inactive) |  |
| Nc1ccc([N+](=O)[O-])cc1 | -0.536% [at 91.3 µM] (inactive) |  |
| Cc1ccccc1-n1c(C)nc2ccccc2c1=O |  | inactive |
| N#CC1(N2CCCCC2)CCCCC1 | 0.0229% (inactive) |  |
| [H+].[H+].[Hg+2].[O-]B([O-])[O-].[c-]1ccccc1 | -0.0056% (inactive) |  |
| CC(C)(O)[C@@H]1[C@H]2OC(=O)[C@@H]1[C@]1(O)C[C@H]3O[C@]34C(=O)O[C@H]2[C@]14C |  | inactive |
| C[C@]12CC[C@H]3[C@@H](CCC4=C(Cl)C(=O)CC[C@@]43C)[C@@H]1CC[C@@H]2O | 0.0153% (inactive) |  |
| CC1(C)[C@H](C=C(Cl)Cl)[C@H]1C(=O)OCc1c(F)c(F)cc(F)c1F | 0.0017% (inactive) |  |
| C[N+]1([O-])[C@@H]2CC[C@H]1CC(OC(=O)C(CO)c1ccccc1)C2 (stereo not given in full) |  | inactive |
| C[C@@H](CO)NC(=O)[C@@H]1C=C2c3cccc4[nH]cc(c34)C[C@H]2N(C)C1 | 3.73% (inactive) |  |
| CC(Cc1ccccc1)NC=O (stereo not given) | -0.0397% (inactive) |  |
| C[C@]12CC[C@H](O)C[C@H]1CC[C@@H]1[C@@H]2CC[C@]2(C)[C@@H](c3ccc(=O)oc3)C[C@H]3O[C@]132 | -0.0082% (inactive) |  |
| CC(=O)O[C@H]1C[C@H](O[C@H]2[C@@H](O)C[C@H](O[C@H]3[C@@H](O)C[C@H](OC4CC[C@@]5(C)[C@H](CC[C@@H]6[C@@H]5CC[C@]5(C)[C@@H](C7=CC(=O)OC7)CC[C@]65O)C4)O[C@@H]3C)O[C@@H]2C)O[C@H](C)[C@H]1O[C@@H]1O[C@H](CO)[C@@H](O)[C@H](O)[C@H]1O (stereo not given in full) | -0.0387% (inactive) |  |
| COc1ccc2c(c1)C13CCCC[C@@H]1C(C2)N(C)CC3 (stereo not given in full) | 0.089% (inactive) |  |
| C[C@@H]1[C@H](O)[C@@H](C)/C=C/C=C/CC/C=C/C=C/C=C/C=C/[C@H](O[C@H]2O[C@@H](C)[C@H](O)[C@@H](N)[C@H]2O)CC2O[C@](O)(C[C@@H](O)[C@H](O)CC[C@@H](O)C[C@@H](O)C[C@@H](O)CC(=O)O[C@H]1C)C[C@H](O)[C@H]2C(=O)O | 0.0538% (inactive) |  |
| CCCCCCC(=O)O[C@H]1CC[C@H]2[C@@H]3CC[C@H]4CC(=O)C=C(C)[C@]4(C)[C@H]3CC[C@]12C | -0.0594% (inactive) |  |
| C[C@H]1CC[C@]2(NC1)O[C@H]1C[C@H]3[C@@H]4CC[C@H]5C[C@@H](O)CC[C@]5(C)[C@H]4CC[C@]3(C)[C@H]1[C@@H]2C | 0.111% (inactive) |  |
| CCC1(c2cnc[nH]2)Cc2ccccc2C1 |  | inactive |
| C[C@]12CC[C@H]3[C@@H](CCC4=C(O)C(=O)CC[C@@H]43)[C@@H]1CC[C@@H]2OC(=O)CCC1CCCC1 | -0.0221% (inactive) |  |

| SMILES | fluorescence, % of fluorescent control | Potency |
| --- | --- | --- |
| O=[N+]([O-])c1c(Cl)c(Cl)cc(Cl)c1Cl | -0.162% [at 91.3 µM] (inactive) |  |
| CNC(C)CC1CCCCC1 (stereo not given) | 0.156% (inactive) |  |
| COc1ccc2c3c1O[C@H]1[C@@H](O)C=C[C@H]4[C@@H](C2)NCC[C@@]341 |  | inactive |
| c1ccc2c(c1)Sc1ccccc1N2CC1CN2CCC1CC2 (stereo not given) | 0.118% (inactive) |  |
| O.O.O.O=C([O-])C(O)C(O)C(=O)[O-].O=C([O-])C(O)C(O)C(=O)[O-].[K+].[K+].[Sb].[Sb] (stereo not given) | 0.0919% (inactive) |  |
| CCC(=O)O[C@]1(c2ccccc2)CCN(C)C[C@H]1C | -0.0073% (inactive) |  |
| CC(C)=CCN1CC[C@]2(C)c3cc(O)ccc3C[C@H]1[C@H]2C | 0.429% [at 91.3 µM] (inactive) |  |
| OC(c1ccccc1)(c1ccccc1)C1CN2CCC1CC2 (stereo not given) | -0.13% (inactive) |  |
| CCOC(=O)C(O)(c1ccc(Cl)cc1)c1ccc(Cl)cc1 |  | inactive |
| COC1=CC=C2[C@H]3Cc4ccc(OC)c5c4[C@@]2(CCN3C)[C@H]1O5 |  | inactive |
| c1ccccc1 | -0.147% [at 91.3 µM] (inactive) |  |
| CCN(CC)C(=O)N[C@H]1C[C@@H]2c3cccc4[nH]cc(c34)C[C@H]2N(C)C1 | 1.05% (inactive) |  |
| CCNC1(c2cccs2)CCCCC1=O (stereo not given) | 0.0047% [at 18.6 µM] (inactive) |  |
| C#CC(C)(O)CC (stereo not given) | 0.0358% (inactive) |  |
| CCC1(c2ccccc2)C(=O)NC(=O)N(C)C1=O (stereo not given) | 0.0252% (inactive) |  |
| CCC/C=C/C=C/C(=O)O[C@H]1/C(=C/C(=O)OC)C[C@H]2C[C@H]([C@@H](C)O)OC(=O)C[C@H](O)C[C@@H]3C[C@H](OC(C)=O)C(C)(C)[C@](O)(C[C@@H]4C/C(=C/C(=O)OC)C[C@H](/C=C/C(C)(C)[C@]1(O)O2)O4)O3 | -0.002% (inactive) |  |
| CO[C@H]1[C@@H](O)C[C@H](O[C@H]2[C@@H](O)C[C@H](O[C@H]3[C@@H](O)C[C@H](O[C@H]4CC[C@@]5(C)[C@H](CC[C@@H]6[C@@H]5C[C@@H](O)[C@]5(C)[C@@H](C7=CC(=O)OC7)CC[C@]65O)C4)O[C@@H]3C)O[C@@H]2C)O[C@@H]1C | 0.0234% (inactive) |  |
| C/C=C(\CC)C(=O)NC(N)=O | -0.0154% (inactive) |  |
| c1ccc(C2(N3CCCC3)CCCCC2)cc1 | 0.859% (inactive) |  |
| O=C1C(I)=CC(=C(c2cc(I)c(O)c(I)c2)c2ccccc2C(=O)O)C=C1I |  | inactive |

— PubChem BioAssay (Tox21)
